The subject of this experiment is RARa homodimer (NR concentration 270 nM). In words: PBM binding z-score (relative to random genomic background probes); higher = stronger binding; sequences stand for … in GC…GCGATTGACAGCGTAGAATGAAGG
The method, boiled down: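 Antibodies against each partner of ligand-free nuclear receptor dimers (one per run) detected binding on custom Agilent 4×180K protein-binding microarrays after 1 h incubation. The double-stranded probes had 34-nt variable regions carrying direct-repeat seeds, single-nucleotide variants, half-site ablations and random human genomic background sequences. Binding z-scores, from regression-normalized fluorescence, use the random background probes as reference.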
Turning to ACTATTAGTTGAGAAGAGGGCAACCGATAGGTTG, the PBM binding z-score was found to be 1.19.
To CGAACTAGGTCTGAACAGGACAGTGAAGGATGAT belongs -0.454.
To CCGAGTAGGTTATGGGGCATTCCGGCAACGGTGA belongs 0.0897; to GCTCGGATGACAAGGTCAGAGCTTTGTCCGTAGA, -1.1; to CGAACTAGGTCAAAGGTCAAAGTCGAGCCAACCA, 3.32.
With GCGACTGGTGCATCAGCAGGTTACCATAACTTAA, the PBM binding z-score was -1.22.
With TCTAGTTGGTCACGGAGGTCACACACGACGGGTA, the PBM binding z-score was determined as 1.29.
To GTTGCTAGGTCAGGTTGGTCAGCTAACGGGTACG belongs 0.798.
Take TCGTGTAGATCAGCAGGTTAAGAAAGCTGGCCAA: the PBM binding z-score is -0.19.
To GCTGGCAGGCCATTTGGGTCACTCAATGACGGGC belongs -0.882; to TGAATCAGGTTATAAGATCAGGGAACGTTGCAAA, 0.428.
With AGCATGAGGTTATACGTAGATCAGGGAAGAAAGT, the PBM binding z-score was 0.699.
For CCTAGCAGGCCAATTTGGGTCACTCAAGGCTTGA, the PBM binding z-score is -0.55.
To GATACAGGGTCAAGACCAGAGTACGCGTATTGAT belongs 0.851; to TCTCGGAGGACACGAAGGACAGAGCTTTCCAGAG, -1.01; to CCGACTGGGCCACGAAAGGTCATTGATTCAGTGA, 0.265.
Consider ATCGAAAGGTCGAAGGTTAGTATACCCACCCGAA, for which the PBM binding z-score came out at 1.42.
To TGAATGACGTTATAAGATCAGGGAACGTTGCAAA belongs 0.18; to AGAATGAGGCTACCAAAGATCAGGGAAACGCTTG, -0.557; to CAAACTAGGTCAAGGTCATAGTCGGTTTGTGCCA, 1.31.
To TCACGGAGGACACGAAAGGTCAGAGCTCGACATC belongs 1.27; to ACTAGCAGGCCAGGTTTGGGTCACTCAAACAAAG, -0.279.
To TAGCCTAGGTCATGGGCCAGTAGACCACGCGAAC belongs -0.0215; to CCCTACGGGTCACTGACAGGTTATAGCATTTGGA, 1.02.
GATACAGGGTCAACGCCAGAGTACGCGTATTGAT had a PBM binding z-score of 0.72.
To ACAGACAGGTGACGAAGGTAACTCAGGCTATCAT belongs 0.0267; to TCAGACAGGTGGAGGTAACTCAGGTACGCAGTCG, 0.265.
In the case of TCTATTAGTTGATTAGGGCAGCCGAAACAGCGGA, the PBM binding z-score is 0.461.
Sequence GCTAGCAGGCCATTTGGGACACTCAATGACGGGC showed a PBM binding z-score of -0.547.
TAGCCTAGGTCATGCAGGCCAGTATAGTGTCGGC returned a PBM binding z-score of -0.161.
To TCTTGTAGATCAAGCAGGTTAATAAAGCCTGAGT belongs 0.125.
To CTCCAAAGGTCGTGCTCAGGTGAGTATACCAAAC belongs 0.196.
To GCTGCTAGGTCCACTGATGGTCAGCTAAAGCTCG belongs -1.55; to ATATGTAGCTTATCGGGTCATTCAGTTTGCGCAT, 0.765; to CCTCGGAGGACAGTAGGTCAGAGCTGTCCGCTTT, 0.337.
AGAATGAGGTTATAAAGATCAGGGAATTGCGGTC had a PBM binding z-score of 0.211.
The sequence GCTTGTAGATTAAGGTTAAGAAAGACTAAGCTAA gave a PBM binding z-score of 0.194.
Turning to CGTCAAAGTTCAATGTAACGTAACAGAAAGCAGC, the PBM binding z-score was found to be 1.95.
To TCTATTAGTTGATAAGGGCAACCGAAACAGCGGA belongs 0.996.
To GCTAGTTGGTCAGTAAAAGGTCACAGACCGGTCG belongs 1.97.
